This is a sample that favours compounds with a hit; in the whole collection about 18% have one here.
VDR inh = inhibitors of human vitamin D receptor | P11473 | VDR-SRC2-3 peptide fluorescence polarization, 2 h | Potency, µM, hits mostly inhibitors | 400,000 compounds, 0.93% hits | AID 504847
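Two reagent solutions held at 4 deg C in the dark were dispensed, compounds pinned at 23 nl, and the mixture incubated 2 h at room temperature. Read-out: fluorescence polarization of VDR–SRC2-3 peptide binding.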
TDP1 cell noCPT = qHTS for Inhibitors of human tyrosyl-DNA phosphodiesterase 1 (TDP1): qHTS in cells in absence of CPT. Potency, µM (series often up to 46.2 µM), usual class: inhibitors. AID 686978, 2013. DT40 Tdp1-/- hTDP1 cells, no CPT, ATP luminescence, 48 h. 420,000 compounds, 15% hits; further: nearly all actives have a fitted effect of over 55% in size
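DT40 Tdp1-/-;hTDP1 cells, no CPT (DMSO vehicle only), 400 cells/well; compounds pin-transferred; ≥48 hr, 37 °C; CellTiter-Glo 30 min RT dark, luminescence read.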
GCN5L2 inh = blocks human GCN5L2 histone acetyltransferase; Q92830; GCN5L2 HAT assay, ThioGlo1 CoA-SH fluorescence; Potency, µM (highest dose often 58.9 µM), hits mostly inhibitors; 390,000 compounds, 0.21% hits; AID 504327
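Free CoA generated was detected with ThioGlo1 (50uM) fluorescence at Ex340nm/Em540nm, read immediately and after 20 min at room temperature. Enzyme, 20 nM in HEPES pH 7.5 buffer, saw compounds 15 min before adding 75uM H3(1-25) peptide and 70uM acetyl-CoA.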
TDP1 block = blocks human tyrosyl-DNA phosphodiesterase 1; Q9NUW8; recombinant TDP1, AlphaScreen DNA substrate cleavage; Potency, µM (top dose mostly 130 µM), actives largely listed as inhibitors; 350,000 compounds, 0.28% hits; AID 485290; further: nearly all actives have a fitted effect of over 40% in size
Target sequence (Q9NUW8 whole entry, looked up): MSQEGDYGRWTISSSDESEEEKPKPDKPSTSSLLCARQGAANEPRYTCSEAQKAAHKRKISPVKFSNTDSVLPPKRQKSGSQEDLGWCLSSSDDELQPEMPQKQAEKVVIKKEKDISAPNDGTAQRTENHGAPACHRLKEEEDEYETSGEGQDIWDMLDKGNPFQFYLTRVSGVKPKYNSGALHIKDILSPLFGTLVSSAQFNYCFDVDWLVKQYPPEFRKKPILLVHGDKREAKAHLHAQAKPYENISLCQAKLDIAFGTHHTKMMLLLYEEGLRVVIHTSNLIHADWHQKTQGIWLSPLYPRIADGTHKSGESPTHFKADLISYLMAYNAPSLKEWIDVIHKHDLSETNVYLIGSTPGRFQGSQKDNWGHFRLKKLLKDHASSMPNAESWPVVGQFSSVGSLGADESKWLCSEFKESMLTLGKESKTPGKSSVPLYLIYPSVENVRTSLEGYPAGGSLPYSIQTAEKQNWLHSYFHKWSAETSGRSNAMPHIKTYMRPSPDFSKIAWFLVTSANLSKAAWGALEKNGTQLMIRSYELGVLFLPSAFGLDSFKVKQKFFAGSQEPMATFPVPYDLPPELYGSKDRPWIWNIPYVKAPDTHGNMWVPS
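Enzyme-compound mixtures sat 15 min at room temperature, followed by a 5 min reaction with 15 nM final substrate and 10 min with AlphaScreen beads. Recombinant human Tdp1 was used at 1 nM final.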
DT40 TDP1 CPT = growth inhibition of DT40 Tdp1-/-;hTDP1 cells with camptothecin (screen for TDP1 inhibitors) | 420,000 compounds, 12% hits | Potency, µM (titrated, usually from 46.2 µM), usual class: inhibitors | chicken DT40 Tdp1-/-;hTDP1 cells + 20 nM CPT, ATP luminescence, 48 h; further: nearly all actives have a fitted effect of over 55% in size
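Cell growth measured by CellTiter-Glo luminescence after a minimum 48 h, 37 C compound exposure with 20 nM CPT in Tdp1-knockout DT40 cells stably expressing hTDP1, seeded 400/well; qHTS titration format.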
PLK1 PBD block = PLK1 (human) polo-box domain binding inhibition | P53350 | Plk1 PBD binding of FITC phosphopeptide, fluorescence polarization | Potency, µM, actives largely listed as inhibitors | 360,000 compounds, 2.8% hits; further: series mostly up to about 57 µM; nearly all actives have a fitted effect of over 65% in size
Numbers stand for hits; - = inactive; ? = inconclusive; . = not tested or not shown; ! = not active in a repeat; [ ] = dose if it differs, or a comment. The call rests on the fitted dose curve; in most records, active means well fitted curve in the direction sought with a large enough effect; inconclusive means small, poorly fitted or top-dose-only effect, or another doubt; inactive means no such curve, though single readings can be large; an effect the other way counts as inactive or inconclusive.

SMILES	VDR inh	TDP1 cell noCPT	GCN5L2 inh	TDP1 block	DT40 TDP1 CPT	PLK1 PBD block
COc1ccc(C(=O)c2[nH]c(N)c(C(=O)NCCc3c[nH]c4ccccc34)c2-c2ccc(C(F)(F)F)cc2)cc1	.	20.6µM	.	.	16.4µM	-
CCCCOc1ccc(S(=O)(=O)N2CCN(C)CC2)cc1	-	-	.	.	-	-
CCOc1ccc(NS(=O)(=O)c2cc3c4c(c2)C(C)C(=O)N4CCC3)cc1 (stereo not drawn)	-	?	-	-	?	-
CCCn1nc2cc(C(=O)NCC34CC5CC(CC(C5)C3)C4)ccc2c1OCC	-	18µM	-	-	21µM	-
COc1ccc(C2COc3cc(O)ccc3C2)c(OC)c1O (stereo not drawn)	-	16µM	.	.	18µM	-
Cc1ccc(N2C(N)=C(C#N)C3(C(=O)N(C)c4ccccc43)C3=C2CC(C)(C)CC3=O)cc1Cl (stereo not drawn)	-	16µM	-	-	?	-
O=c1[nH]c2cc(F)ccc2c2ccc(F)cc12	-	-	.	.	?	-
Cc1ccc(NC(=O)C2CCCN(S(=O)(=O)c3c(C)noc3C)C2)nc1 (stereo not drawn)	-	-	-	-	-	-
CSc1ccccc1OCc1cc(C(=O)N(C)CCn2nc(C)cc2C)no1	?	21µM	-	-	15µM	3.4µM
CCc1cc2c(SCC(=O)N(C)C3CCS(=O)(=O)C3)ncnc2s1 (stereo not drawn)	-	?	-	-	-	?
Cc1n[nH]c(C)c1C(=O)CC1(O)C(=O)N(Cc2ccccc2)c2ccc(Br)cc21 (stereo not drawn)	-	?	-	-	?	-
CCOC(=O)c1ccc(N2C(=O)CC(N3CCCC(C)C3)C2=O)cc1 (stereo not drawn)	-	?	-	-	13µM	-
Cc1ccc(NC(=O)CSc2nc3ccccc3c3nc(CCn4c(C)nc5ccccc54)nn23)cc1F	-	9.2µM	-	-	8.2µM	.
COc1ccc(-c2ccc(SCC(=O)c3cccs3)nn2)cc1OC	-	16µM	-	-	?	-
COC(=O)CN1C(=O)C(C)(C)c2cc(S(=O)(=O)Nc3ccc(Br)cc3F)ccc21	-	-	-	-	-	.
CCC(=O)Nc1nc2ccccc2n1Cc1ccccc1	-	16.4µM	-	-	14.6µM	-
C=CCNc1ncnc2c1ncn2[C@H]1CN(C2CCCC2)C[C@@H](CO)O1	.	-	.	.	-	-
COc1ccc(C[C@H]2CN3C(=NC[C@@H]3Cc3ccccc3)N2CCNC(=O)c2ccc(C)c(Br)c2)cc1	-	21µM	-	-	23µM	?
Cc1ccc(CNC(=O)C2CCCN2C(=O)Nc2ccc(F)cc2)cc1 (stereo not drawn)	-	-	-	-	-	-
COc1ccccc1C(C)NCC(=O)NC(=O)NCc1ccco1 (stereo not drawn)	-	-	-	.	-	-
Cc1ccccc1NC(=O)c1ccccc1OCC(=O)Nc1ccc(Br)cc1	.	14µM	.	.	?	.
CCOC(=O)N1CCC(N2CCCC(C(=O)c3ccc4cc(OC)ccc4c3)C2)CC1 (stereo not drawn)	-	15µM	-	-	23µM	-
C=C(C)c1cccc(C(C)(C)NC(=O)N2CCC(C)CC2)c1	-	?	-[0.501 µM]	-	18µM	-
CCOC(=O)c1cccc(NC(=O)Cn2nc(C)n3cccc3c2=O)c1	-	-	-	-	-	-
COc1ccc(NC(=O)C(c2ccccc2)N(C)C(=O)/C=C\c2ccc3c(c2)OCO3)cc1 (stereo not drawn)	-	?	-	-	?	.
SMILES	VDR inh	TDP1 cell noCPT	GCN5L2 inh	TDP1 block	DT40 TDP1 CPT	PLK1 PBD block
COc1cc(C(=O)N2CCc3c([nH]c4ccccc34)C2c2ccc(C)cc2)cc(OC)c1OC (stereo not drawn)	-	?	-	-	16µM	.
CCCC(C)c1nnc(NC(=O)C2CCCO2)s1 (stereo not drawn)	-	-	-	-	-	29.9µM
Cc1ccc(CN(Cc2ccco2)C(=O)c2ccccc2Cl)o1	-	?	-	-	23µM	.
COc1cc(/C=c2\sc3n(c2=O)CCCN=3)ccc1O	-	-	?	-	-	-
CCN(C(=O)CN1C(=O)CN(C)C1=O)c1cccc2ccccc12	-	?	-	-	11.6µM	-
COc1cc(C(CCN2CCN(c3ccccc3)CC2)c2c(OC)cc(OC)c3c(C)cc(=O)oc23)cc(OC)c1OC (stereo not drawn)	-	16.4µM	-	-	16.4µM	-
CCn1nc(C(=O)NNC(=O)c2cc(Cl)ccc2OC)c2ccccc2c1=O	-	?	-	-	?	-
COc1ccc(CNC(=O)O[C@H]2CN(C(=O)OC(C)C)N(C(=O)OC(C)C)[C@@H]3CN(S(=O)(=O)c4ccc(C)cc4)C[C@]23O)cc1OC	.	23µM	.	.	?	-
CCCCCCCC/C=C/CCCCCCCC(=O)NCCOP(=O)(O)O	28µM	.	7.1µM	-	.	.
COC(=O)C1=CN(Cc2ccc(OC)cc2)C=C(C(=O)OC)C1c1ccsc1	-	?	-	.	20.6µM	-
COc1ccc(C[C@H]2CN3C(=NC[C@H]3Cc3ccccc3)N2CCNC(=O)c2ccc(C)c(Br)c2)cc1	-	15µM	-	-	21µM	-
N#CCCn1c(=O)c(-c2ccc(F)cc2)nc2cnc(N3CCOCC3)nc21	-	-	-	.	-	.
CCCCNC(=O)C1(C)CCCCN1C(=O)c1ccc(C)c(F)c1 (stereo not drawn)	.	-	.	.	-	-
O=C(Nc1ccc([N+](=O)[O-])cc1)C(Cc1ccccc1)N1C(=O)c2cccc3cccc(c23)C1=O (stereo not drawn)	-	5.2µM	-	-	?	-
O=C(NN=Cc1ccccc1O)c1cccc([N+](=O)[O-])c1	-	0.16µM	.	.	0.82µM	-
OCC1(Cc2cccc(Cl)c2)CCCN(Cc2sc(N3CCCC3)nc2Cl)C1 (stereo not drawn)	-	18µM	-	-	21µM	-
O=C1c2ccccc2C(=O)c2c1cccc2-n1nnc2ccccc21	-	-	-	.	-	-
CC(C)Cc1ccc(-c2cc3nc(NCCCn4ccnc4)ccn3n2)cc1	.	?	.	.	?	-
O=C(CN1CCC(n2nnc3cc(C(F)(F)F)ccc32)CC1)Nc1ccc2c(c1)CCC2	-	21µM	-	-	?	-
CCOc1ccc(C(=O)Nc2ccc(S(=O)(=O)N3CCOCC3)cc2)cc1OCC	-	?	-	-	?	-
O=S(=O)(c1ccccc1)N1CCN(S(=O)(=O)c2ccc3c(c2)OCCO3)CC1	.	.	.	-	.	.
O=C(COC(=O)CCN1C(=O)C2CC=CCC2C1=O)Nc1ccc([N+](=O)[O-])cc1 (stereo not drawn)	-	-	-	-	-	-
CCOc1ccc2ccccc2c1C(=O)N1CCN(c2ccccc2)CC1	-	16.4µM	-	-	?	-
COc1ccccc1N(CC(=O)N1CCN(Cc2ccccc2)CC1)S(=O)(=O)c1ccccc1	.	16.4µM	.	.	23.1µM	-
CN1C(=O)C(CC(=O)Nc2ccc(F)cc2)N(Cc2ccco2)C1=S (stereo not drawn)	-	-	-	-	-	?
COc1cc2c(-c3ccc(C)cc3)nc3c(c(C)nn3-c3ccccc3)c2cc1OC	-	-	-	-[2.28 µM]	-	.
COc1ccc(-n2nc(C(=O)NCC(=O)N3CCN(Cc4ccccc4)CC3)c3ccccc3c2=O)cc1	-	?	-	-	23µM	-
NC(=O)CSc1nc2ccc([N+](=O)[O-])cc2[nH]1	-	-	-	-	-	-
